Reference: PubChem BioAssay (Tox21)
Results filed as inconclusive are left out. Activity calls are given as the source filed them. Unless noted, the call rests on the fitted dose curve.

Tests used:
[1] = Nuclear factor erythroid 2-related factor 2/antioxidant responsive element (Nrf2/ARE) small molecule agonists: qHTS cell viability counter screen in human keratinocytes (AID 1919968; active means well fitted curve in the direction sought with a large enough effect in the repeat runs; an effect the other way counts as inactive or inconclusive; further: nearly all actives have a fitted effect of over 55% in size)
Method in brief: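 Cells of the KeratinoSens line were plated at 1,500 per well and left for 5 h before compound transfer from DMSO stocks. After a 23 h incubation (37 C, 5% CO2), CellTiter-Fluor was added. Signal was taken as fluorescence intensity 1 h later.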

[2] = target: Gonadotropin-releasing hormone receptor (Homo sapiens) (UniProt P30968); assay: Human gonadotropin-releasing hormone receptor (GnRHR) small molecule agonists, calcium flux assay in GnRHR-HEK293 cells (AID 1920063); further: nearly all actives have a fitted effect of over 35% in size
Method in brief: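 Compounds dissolved in DMSO are pin-transferred onto dye-loaded GnRHR-HEK293 cells, which were seeded 18 h before at 37 C/5% CO2. Calcium signal is read as fluorescence intensity at 1 s intervals for 3 min.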

[3] = target: KiSS-1 receptor (Homo sapiens) (UniProt Q969F8); assay: Human kisspeptin (KISS1R) small molecule agonists, calcium flux assay in KISS1R-HEK293 cells (AID 1920064; active means well fitted curve in the direction sought with a large enough effect in the repeat runs; an effect the other way counts as inactive or inconclusive)
Method in brief: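 Cell line: HEK293, stable human KISS1R. Dye loading 1 h at 37 C after 18 h culture. Read: kinetic fluorescence, 480/540 nm, 3 min at 1 s intervals.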

[4] = G protein-coupled receptor (GPCR) small molecule agonists, calcium flux assay: HEK293 wild type cell line counter screen (AID 1920065)
Method in brief: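 Tox21 10K compounds, 15 concentrations each in triplicate, pin-transferred in DMSO onto dye-loaded cells; kinetic read at 480/540 nm for 3 min, 1 s intervals.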

[5] = p53 small molecule agonists, cell-based qHTS assay with human liver microsomes (AID 1963577);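 further: p53 response element beta-lactamase reporter cells with liver microsomes plus NADPH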
Method in brief: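 Metabolically competent format: test substances, human liver microsomes and NADPH (both 0.5 mg/mL final) incubated with p53RE-bla cells 16 h at 37 C. Beta-lactamase reporter signal then quantified by fluorescence.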

[6] = p53 small molecule agonists, cell-based qHTS assay with rat liver microsomes (AID 1963578)
Method in brief: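 Each plate received p53RE-bla cells, then compound, then rat liver microsomes and NADPH (both 0.5 mg/mL final). Plates were held 16 h at 37 C, and beta-lactamase activity was detected with LiveBLAzer over 2 h.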

[7] = p53 small molecule agonists, cell-based qHTS assay with human liver microsomes: qHTS cell viability counter screen (AID 1963579); further: nearly all actives have a fitted effect of over 45% in size
Method in brief: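 Tox21 library compounds, delivered from DMSO stocks, were tested on p53RE-bla cells together with 0.5 mg/mL human liver microsomes and 0.5 mg/mL NADPH (final) over 16 h at 37 C; CellTiter-Glo luminescence served as the cytotoxicity measure.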

[8] = p53 small molecule agonists, cell-based qHTS assay with rat liver microsomes: qHTS cell viability counter screen (AID 1963580); further: nearly all actives have a fitted effect of over 45% in size
Method in brief: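 Cytotoxicity counter screen: intracellular ATP measured by CellTiter-Glo luminescence in the same wells as the beta-lactamase reporter read, on HCT-116 p53RE-bla cells exposed 16 h at 37 C to compounds with rat liver microsomes and NADPH, each 0.5 mg/mL final.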

[9] = p53 small molecule agonists, cell-based qHTS assay: qHTS cell viability counter screen (AID 1963581); further: nearly all actives have a fitted effect of over 45% in size
Method in brief: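 ATP content measured by luminescence in HCT-116 p53RE-bla cells treated 16 h at 37 C, same wells as the reporter screen.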

[10] = p53 small molecule agonists, cell-based qHTS assay (AID 1963582; active means well fitted activation curve with a large enough effect in the signal ratio in the repeat runs, not every such curve was filed as active; the % refers to the signal ratio)
Method in brief: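 16 h compound exposure (37 C) of p53 response element–bla cells, preceded by 5 h recovery at 37 C/5% CO2; read-out via LiveBLAzer B/G FRET substrate, 2 h RT, fluorescence intensity.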

[11] = target: Muscarinic acetylcholine receptor M1 (Homo sapiens) (UniProt P11229); assay: Cholinergic receptor muscarinic 1 (CHRM1) small molecule agonists, cell-based qHTS assay (AID 1963589); further: nearly all actives have a fitted effect of over 35% in size
Method in brief: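 Homogeneous fluorescence calcium flux, agonist mode. Human M1-expressing CHO cells; compound dosed at 15 concentrations, three independent runs; signal sampled every 1 sec.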

[12] = cAMP Responsive Elements (CRE) small molecule agonists, cell-based qHTS assay (AID 1963590)
Method in brief: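 HEK 293T cells stably bearing CRE-bla were plated at 2,000 cells per well and rested 18 h. Compounds, positive controls or DMSO were added for 3 h at 37 C. LiveBLAzer B/G substrate was then loaded for 2 h at room temperature.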

[13] = cAMP Responsive Elements (CRE) small molecule antagonists, cell-based qHTS assay (AID 1963591; active means well fitted inhibition curve with a large enough effect in the signal ratio in the repeat runs, not every such curve was filed as active; the % refers to the signal ratio)
Method in brief: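 First, CRE-bla HEK293T cells settled 18 h at 37 C. Next, compound and 0.25 uM final NKH477 were applied for 3 h. Last, LiveBLAzer B/G substrate was loaded for 2 h at room temperature.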

[14] = target: Beta-2 adrenergic receptor (Homo sapiens) (UniProt P07550); assay: Adrenergic beta2 receptor (ADRB2) small molecule antagonists, cell-based qHTS assay (AID 1963592); further: series mostly up to about 92 µM; nearly all actives have a fitted effect of over 50% in size
Method in brief: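 Assay format: CHO-ADRB2 cells, 18-20hr seeding at 37C/5% CO2, then compound plus 1nM isoproterenol agonist mix for 0.5hr RT. Homogeneous time-resolved fluorescence cAMP detection after 1hr, expressed as 665/615 nm ratio.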

[15] = target: D(2) dopamine receptor (Homo sapiens) (UniProt P14416); assay: Dopamine D2 receptor (DRD2) small molecule agonists, cell-based qHTS assay (AID 1963594); further: nearly all actives have a fitted effect of over 35% in size
Method in brief: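 HEK293 cells stably expressing human DRD2, pre-treated with PDE inhibitor Ro20-1724 (0.1 mM final) and compound 10 min at room temperature, then stimulated with NKH477 (200nM […]) for 30 min. cAMP read by HTRF (665/620 nm).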

[16] = target: D(2) dopamine receptor (Homo sapiens) (UniProt P14416); assay: Dopamine D2 receptor (DRD2) small molecule antagonists, cell-based qHTS assay (AID 1963595; active means well fitted inhibition curve with a large enough effect in the signal ratio in the repeat runs, with a control signal flat; the % refers to the signal ratio)
Method in brief: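 Antagonism was scored as restored cAMP in HEK293-DRD2 cells. These cells were stimulated with 200 nM NKH477 and 12 nM quinpirole for 30 min at room temperature, in the presence of 0.1 mM Ro20-1724.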

[17] = target: 5-hydroxytryptamine receptor 2A (Homo sapiens) (UniProt P28223); assay: 5-hydroxytryptamine receptor 2A (HTR2A) small molecule antagonists, cell-based qHTS assay (AID 1963586); further: nearly all actives have a fitted effect of over 45% in size
Method in brief: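 CHO cells stably expressing human HTR2A were plated for 18 h at 37 C, then loaded with calcium dye for 1 h. Compounds were preincubated 5 min at room temperature before DOI (4 nM solution) was added. Kinetic fluorescence was read for 3 min.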

[18] = target: 5-hydroxytryptamine receptor 2A (Homo sapiens) (UniProt P28223); assay: 5-hydroxytryptamine receptor 2A (HTR2A) small molecule agonists, cell-based qHTS assay (AID 1963587); further: nearly all actives have a fitted effect of over 30% in size
Method in brief: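 CHO cells stably expressing human HTR2A, plated 18 h, loaded with calcium dye 1 h at 37 C. Agonist mode: compounds added and intracellular calcium fluorescence recorded kinetically for 2 min at 1 sec intervals.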

[19] = target: Muscarinic acetylcholine receptor M1 (Homo sapiens) (UniProt P11229); assay: Cholinergic receptor muscarinic 1 (CHRM1) small molecule antagonists, cell-based qHTS assay (AID 1963588); further: nearly all actives have a fitted effect of over 40% in size
Method in brief: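 Compounds were tested at 15 concentrations in three independent runs. Dye-loaded CHRM1-CHO cells were exposed 5 min at room temperature before stimulation by acetylcholine added at 50nM. Intracellular calcium was read kinetically on FDSS for 3 min.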

[20] = target: Beta-2 adrenergic receptor (Homo sapiens) (UniProt P07550); assay: Adrenergic beta2 receptor (ADRB2) small molecule agonists, cell-based qHTS assay (AID 1963593);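 further: CHO cells stably overexpressing human ADRB2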
Method in brief: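 CHO cells stably over-expressing ADRB2 were plated overnight at 37C, then dosed with compounds plus a stimulation mix containing 100uM IBMX and 25uM Ro-20-1724 for 0.5hr at room temperature. cAMP was measured by HTRF competition, 1hr.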

Measured: Potency

Sequence of 5-hydroxytryptamine receptor 2A (Homo sapiens) (P28223 whole entry, looked up): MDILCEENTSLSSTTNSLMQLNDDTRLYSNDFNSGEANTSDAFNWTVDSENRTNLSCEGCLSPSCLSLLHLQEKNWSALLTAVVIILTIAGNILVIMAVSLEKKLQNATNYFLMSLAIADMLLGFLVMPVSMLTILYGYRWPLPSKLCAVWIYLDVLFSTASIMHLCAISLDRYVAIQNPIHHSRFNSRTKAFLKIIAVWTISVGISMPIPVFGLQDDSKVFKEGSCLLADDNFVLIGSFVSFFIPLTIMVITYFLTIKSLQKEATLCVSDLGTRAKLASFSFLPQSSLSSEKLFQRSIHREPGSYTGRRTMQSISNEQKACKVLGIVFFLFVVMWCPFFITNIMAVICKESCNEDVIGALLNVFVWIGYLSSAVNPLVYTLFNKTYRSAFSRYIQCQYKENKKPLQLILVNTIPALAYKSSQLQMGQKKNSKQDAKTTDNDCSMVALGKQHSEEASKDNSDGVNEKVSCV
Sequence of KiSS-1 receptor (Homo sapiens) (Q969F8 whole entry, looked up): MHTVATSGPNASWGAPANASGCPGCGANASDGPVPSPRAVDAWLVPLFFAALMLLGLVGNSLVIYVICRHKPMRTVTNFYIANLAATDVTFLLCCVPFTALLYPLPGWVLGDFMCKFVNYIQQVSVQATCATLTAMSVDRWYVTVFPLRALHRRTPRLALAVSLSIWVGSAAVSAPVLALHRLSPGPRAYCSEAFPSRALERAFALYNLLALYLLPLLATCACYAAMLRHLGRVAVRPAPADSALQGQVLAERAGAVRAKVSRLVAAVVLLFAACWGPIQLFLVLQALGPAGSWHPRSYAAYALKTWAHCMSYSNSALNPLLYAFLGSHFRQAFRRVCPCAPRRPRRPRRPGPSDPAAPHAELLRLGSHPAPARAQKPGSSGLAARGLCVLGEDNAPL
Sequence of Beta-2 adrenergic receptor (Homo sapiens) (P07550 whole entry, looked up): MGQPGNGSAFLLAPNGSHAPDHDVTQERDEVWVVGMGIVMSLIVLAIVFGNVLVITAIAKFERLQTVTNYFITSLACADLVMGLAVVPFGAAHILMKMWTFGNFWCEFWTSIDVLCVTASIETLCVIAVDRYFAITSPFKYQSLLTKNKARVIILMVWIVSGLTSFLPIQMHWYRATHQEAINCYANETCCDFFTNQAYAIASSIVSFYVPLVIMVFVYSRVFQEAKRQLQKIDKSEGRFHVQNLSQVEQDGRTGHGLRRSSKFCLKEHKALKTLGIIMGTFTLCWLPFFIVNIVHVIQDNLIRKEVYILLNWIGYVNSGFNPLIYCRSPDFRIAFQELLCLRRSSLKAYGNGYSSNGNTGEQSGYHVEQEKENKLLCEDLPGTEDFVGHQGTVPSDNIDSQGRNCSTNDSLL
Sequence of D(2) dopamine receptor (Homo sapiens) (P14416 whole entry, looked up): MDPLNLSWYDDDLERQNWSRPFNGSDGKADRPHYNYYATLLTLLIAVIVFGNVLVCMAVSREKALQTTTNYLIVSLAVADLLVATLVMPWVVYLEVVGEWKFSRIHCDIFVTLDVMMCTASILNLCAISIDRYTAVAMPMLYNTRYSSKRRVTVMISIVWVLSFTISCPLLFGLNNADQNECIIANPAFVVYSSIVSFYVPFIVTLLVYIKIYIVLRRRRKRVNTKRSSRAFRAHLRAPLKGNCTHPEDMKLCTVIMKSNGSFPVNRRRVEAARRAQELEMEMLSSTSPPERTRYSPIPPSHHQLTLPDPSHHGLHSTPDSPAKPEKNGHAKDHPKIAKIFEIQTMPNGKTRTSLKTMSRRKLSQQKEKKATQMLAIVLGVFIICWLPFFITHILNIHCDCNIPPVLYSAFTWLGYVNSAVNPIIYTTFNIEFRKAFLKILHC
Sequence of Gonadotropin-releasing hormone receptor (Homo sapiens) (P30968 whole entry, looked up): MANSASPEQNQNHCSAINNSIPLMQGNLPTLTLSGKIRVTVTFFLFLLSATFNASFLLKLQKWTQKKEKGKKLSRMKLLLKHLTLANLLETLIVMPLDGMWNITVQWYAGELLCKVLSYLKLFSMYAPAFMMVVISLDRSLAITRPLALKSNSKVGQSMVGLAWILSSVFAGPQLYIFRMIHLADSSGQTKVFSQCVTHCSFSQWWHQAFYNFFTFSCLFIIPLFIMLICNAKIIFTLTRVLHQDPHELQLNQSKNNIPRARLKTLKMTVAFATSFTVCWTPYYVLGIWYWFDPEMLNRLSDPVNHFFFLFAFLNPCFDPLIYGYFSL
Sequence of Muscarinic acetylcholine receptor M1 (Homo sapiens) (P11229 whole entry, looked up): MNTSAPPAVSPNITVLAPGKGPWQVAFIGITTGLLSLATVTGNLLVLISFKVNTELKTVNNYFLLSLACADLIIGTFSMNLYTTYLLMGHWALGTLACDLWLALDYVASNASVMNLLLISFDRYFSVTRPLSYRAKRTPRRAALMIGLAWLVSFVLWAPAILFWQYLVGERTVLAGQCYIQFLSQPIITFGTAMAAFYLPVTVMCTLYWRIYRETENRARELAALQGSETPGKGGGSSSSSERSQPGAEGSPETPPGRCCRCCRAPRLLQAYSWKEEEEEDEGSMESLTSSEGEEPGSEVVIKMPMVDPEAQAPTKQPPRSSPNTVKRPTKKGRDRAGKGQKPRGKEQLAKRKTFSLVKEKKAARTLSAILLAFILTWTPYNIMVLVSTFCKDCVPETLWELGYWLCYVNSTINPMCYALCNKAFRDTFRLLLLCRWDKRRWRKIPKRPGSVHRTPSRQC

CC1=CC(=O)CC(C)(C)C1=O
not listed: [17] | [18] | [19] | [20]
inactive: all other assays above

CC1OC(=O)C(C)OC1=O (stereo not drawn)
not listed: [9]
inactive: all other assays above

C=C(C)C1CC=C(C)C(O)C1 (stereo not drawn)
not listed: [13] | [17] | [20]
inactive: all other assays above

CCCCCCCCCC[N+](C)(C)[O-]
not listed: [10] | [12] | [18]
inactive: all other assays above

CCCCNc1ccc(C(=O)OCCN(C)C)cc1
not listed: [11] | [12] | [17] | [18] | [19]
inactive: all other assays above

C[C@@H]1C[C@H]2[C@@H]3CCC4=CC(=O)C=C[C@]4(C)[C@@]3(F)[C@@H](O)C[C@]2(C)[C@@]1(O)C(=O)COP(=O)(O)O
not listed: [11] | [12] | [17] | [18] | [19]
inactive: all other assays above

CC(C)CCOC(=O)CC(C)C
not listed: [19]
inactive: all other assays above

Cn1c(N)c(N=O)c(=O)n(C)c1=O
not listed: [12] | [16] | [18] | [19] | [20]
inactive: all other assays above

Nc1c2c(nc3ccccc13)CCCC2O (stereo not drawn)
not listed: [15] | [18] | [20]
inactive: all other assays above

CC(C)C/C=C(\C=O)c1ccccc1
not listed: [17] | [18] | [20]
inactive: all other assays above

O=C(O)c1cccc(N(Cc2cccnc2)c2ccc(OC(F)F)c(OC(F)F)c2)c1
not listed: [10] | [12] | [13] | [15]
inactive: all other assays above

CCCCCN(CCCOC)C(=O)C(CCC(=O)O)NC(=O)c1ccc(Cl)c(Cl)c1 (stereo not drawn)
not listed: [12] | [13] | [18] | [20]
inactive: all other assays above

CC(N)CCCC(C)(C)O (stereo not drawn)
not listed: [10] | [11] | [20]
inactive: all other assays above

O=C(C1CCCCC1)N1CC(=O)N2CCCc3ccccc3C2C1 (stereo not drawn)
not listed: [12] | [13] | [14] | [20]
inactive: all other assays above

CC(C)Nc1cccnc1N1CCN(C(=O)c2cc3cc(NS(C)(=O)=O)ccc3[nH]2)CC1
not listed: [11] | [13] | [15] | [20]
inactive: all other assays above
